Data: PubChem BioAssay AID1942 (Johns Hopkins Ion Channel Center, 2009)
Among all 2,400 compounds or so, about 580 (24%) were called active. The list is a sample of the results. Values without a mark were called inactive.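 The calls were made as follows: active = activity change at or above the mean plus 3 SD of buffer wells without dofetilide, per plate; inactive = the rest.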

Each compound was assayed against Potassium voltage-gated channel subfamily KQT member 2 (Rattus norvegicus) (UniProt O88943) (assay: KCNQ2 potentiation in CHO cells – cell-based, FluxOR thallium flux, counter-screen for hERG block protector project, confirmation (AID 1942;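 also: normalized value minus buffer-control mean plus three SD of buffer wells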)). Settings: FluxOR thallium flux fluorescence, at 10 µM, hits give high values.
Sequence of Potassium voltage-gated channel subfamily KQT member 2 (Rattus norvegicus) (O88943 whole entry, looked up): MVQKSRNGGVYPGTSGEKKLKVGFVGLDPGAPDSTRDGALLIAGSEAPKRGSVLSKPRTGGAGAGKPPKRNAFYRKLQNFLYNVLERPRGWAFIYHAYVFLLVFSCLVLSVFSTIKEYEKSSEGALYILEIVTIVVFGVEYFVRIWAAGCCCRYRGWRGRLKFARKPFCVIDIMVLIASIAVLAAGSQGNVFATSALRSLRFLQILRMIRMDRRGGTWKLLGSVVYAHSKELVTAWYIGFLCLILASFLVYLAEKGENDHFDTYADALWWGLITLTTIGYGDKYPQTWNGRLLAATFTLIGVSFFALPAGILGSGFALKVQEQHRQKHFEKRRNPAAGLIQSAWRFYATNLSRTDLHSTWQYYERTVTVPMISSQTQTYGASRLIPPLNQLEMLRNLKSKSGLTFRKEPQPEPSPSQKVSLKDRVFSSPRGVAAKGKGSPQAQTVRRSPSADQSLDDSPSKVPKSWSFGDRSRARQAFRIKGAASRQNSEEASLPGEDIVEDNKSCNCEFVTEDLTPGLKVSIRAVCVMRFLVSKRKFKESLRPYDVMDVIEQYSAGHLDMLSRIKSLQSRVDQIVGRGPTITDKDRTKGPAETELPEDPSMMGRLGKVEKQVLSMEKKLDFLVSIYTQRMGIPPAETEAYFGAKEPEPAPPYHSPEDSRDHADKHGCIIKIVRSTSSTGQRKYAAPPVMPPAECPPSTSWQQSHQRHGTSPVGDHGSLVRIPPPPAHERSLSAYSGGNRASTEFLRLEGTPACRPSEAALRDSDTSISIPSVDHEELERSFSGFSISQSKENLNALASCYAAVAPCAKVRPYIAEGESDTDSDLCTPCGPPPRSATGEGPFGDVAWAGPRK

SMILES | activity change, less the hit threshold
C/C(=N\N1CCN(C2c3ccccc3-c3ccccc32)CC1)c1ccncc1 | -19.2%
S=c1[nH]nc(-c2n[nH]c3c2CCC3)n1/N=C/C=C/c1ccccc1 | -26.2%
COC(=O)c1ccc(C2C(C#N)=C(N)Oc3cc(O)ccc32)cc1 (stereo unspecified) | -8.7%
c1ccc(CCCNc2ncnc3nc[nH]c23)cc1 | 30.4% (active)
COc1ccc(CNC(=O)C(=O)c2cn(CC(=O)N3CCCC3)c3ccccc23)cc1 | -11.5%
ON/C=N/C(=S)Nc1ncc(C(F)(F)F)cc1Cl | 26.3% (active)
CCc1cc2cc(C)cc(C)c2[nH]c1=S | 2.1% (active)
COc1cc(/C=C/C(=O)N[C@@H](Cc2c[nH]c3ccccc23)C(=O)O)ccc1O | -15.9%
CCOc1ccc(-n2c(C)c(C(C)=O)c3cc(O)ccc32)cc1 | -2.3%
Cc1ccc(NC(=O)CSc2nnc(C3CC3)n2CC2CCCO2)c(C)c1 (stereo unspecified) | -18.6%
CCOC(=O)c1sc2nc(C)[nH]c(=S)c2c1C | 4.9% (active)
Cc1ccccc1OCC(=O)NNC(=O)c1ccc2c(=O)n3c(nc2c1)CCC3 | -15.4%
CC(C)N1CC(C(=O)Nc2ccc(Cl)c(Cl)c2)CC1=O (stereo unspecified) | -15.3%
O=c1ccn(Cc2ccc(F)cc2)c2ccnc(C(F)(F)F)c12 | -16.3%
COc1ccc(OC(=O)Cc2cccc3ccccc23)cc1 | -8.5%
CN(C)CCNc1ncnc2c1sc1nc(N3CCCC3)c3c(c12)CC(C)(C)OC3 | -13.1%
NNC(=O)CNc1ccccc1Cl | -15.1%
CS(=O)(=O)N1CCC(C(=O)Nc2c(F)cccc2F)CC1 | -11.1%
Cc1ccccc1OCC(=O)N=Nc1c(O)n(C)c2ccccc12 | -2.4%
O=C(c1ccc(Cl)c(S(=O)(=O)N2CCCC2)c1)N1CCN(c2ccccc2F)CC1 | -7.1%
C=CCNC(=S)NC(=O)c1ccc(C)c(Br)c1 | -17.6%
O=C(NNC(=S)Nc1ccccc1)c1cccc(S(=O)(=O)N2CCOCC2)c1 | -7.9%
O=C(NC(=S)Nc1ccccc1N1CCCCC1)c1cccs1 | -23.1%
N#Cc1ccc(-c2nc3cc(Cl)ccc3c(=O)n2O)cc1 | 1.6% (active)

SMILES | activity change, less the hit threshold
COc1ccc(-c2csc(NC(=S)NC(=O)c3ccco3)n2)cc1 | -0.4%
Cc1ccc(S(=O)(=O)n2cnc3ccccc32)c(C)c1 | -9%
COc1ccc(N2CC(C(=O)OCC(=O)Nc3ccccc3C)CC2=O)cc1 (stereo unspecified) | -5.6%
CCN1C(=O)[C@H]2[C@@H](c3ccc(-c4ccc(OC)cc4)cc3)N[C@@](C)(C(=O)OC)[C@H]2C1=O | -17.6%
Cc1cccc(N2C(=O)C(O)=C(C(=O)c3cccs3)C2c2cccc(Oc3ccccc3)c2)n1 (stereo unspecified) | -18.2%
CC1CN(C(=S)NC(=O)c2ccc(Cl)cc2)CC(C)O1 (stereo unspecified) | -3.2%
O=C(Nc1ccc(Oc2cccnc2)cc1)c1cccc([N+](=O)[O-])c1 | -14.1%
COC(=O)c1ccccc1NC(=O)C1CCCN(S(C)(=O)=O)C1 (stereo unspecified) | -18.8%
Cn1c(=S)[nH]c2scc(-c3cccs3)c2c1=O | 70.4% (active)
O=C(CN1C(=O)COc2ccccc21)NCCCN1CCOCC1 | -8.4%
O=C(CN1CCN(Cc2ccccc2)CC1)NCc1ccccc1Cl | -10.1%
Cc1ccc(NC(=S)c2nc3ccccc3s2)cc1 | -9.6%
COc1cc(C(=O)Nc2ccc(O)cc2C(=O)O)ccc1OC(C)=O | -10.8%
CCOC(=O)Cc1csc(NC(=S)NC(=O)c2ccccc2C)n1 | 3.3% (active)
CCOC(=O)c1ccc(NC(=O)Cn2nnc(-c3ccccc3)n2)cc1 | -26.4%
C/C(CCC12CC3CC(CC(C3)C1)C2)=N\NC(N)=S | -17.2%
CCN(c1ccccc1)S(=O)(=O)c1ccc(NC(=S)NC(=O)c2ccc(Br)o2)cc1 | 0.3% (active)
O=C(CN1C(=O)S/C(=C\c2cc(Cl)c(O)c(Cl)c2)C1=O)Nc1ccccc1 | -30.2%
c1ccc(Oc2cccc(OCCn3cncn3)c2)cc1 | -14.9%
COC(=O)c1ccc(NC(=S)NC(=O)c2cc(-c3ccccc3)nc3ccccc23)cc1 | 1.1% (active)
Cc1ccc(C(=O)c2ccccc2C(=O)O)c(O)c1 | -21.5%
COc1ccc(N2CCN(CC(O)COc3ccc(F)cc3)CC2)cc1 (stereo unspecified) | -24.2%
CC(C)(C)c1ccc(Cn2nc(CC(=O)O)c3ccccc3c2=O)cc1 | -4.4%
NC(=O)c1cccc(N=Cc2cc(Cl)cc(Cl)c2O)c1 | 28.8% (active)

SMILES | activity change, less the hit threshold
Cc1nn(C(=O)CNC(=O)c2ccccc2)c(C)c1C | 17.2% (active)
C/C(N)=C(/C#N)C(=O)COC(=O)C1CCC(C(C)(C)C)CC1 (stereo unspecified) | -10%
COc1cc(OC)cc(C(=O)NC(=S)Nc2ccc(NC(=O)c3ccco3)cc2)c1 | -20.6%
CCCCOC(=O)Nc1nnc(C(C)C)s1 | -15.9%
CC(=O)c1ccc2c3c(cccc13)CC2 | -12.7%
CCc1c(C)sc(NC(=O)CN2CCN(C(=O)c3ccco3)CC2)c1C(=O)OC | 16.7% (active)
C=CCn1c(=S)[nH]c2cc(-c3ccccc3)sc2c1=O | -4.4%
O=C(N/N=C/c1ccc2cccc(OCc3ccccc3)c2n1)c1ccc(Br)cc1 | -9.5%
O=C(CN1C(=O)S/C(=C\c2cccs2)C1=O)Nc1ccc(O)c(C(=O)O)c1 | -14%
CC12CN3CC(C)(CN(C1)C3c1ccc3c(c1)OCO3)C2=O (stereo unspecified) | -15.9%
CCC(=O)Nc1nnc(-c2ccccn2)o1 | -22.5%
CCCOC(=O)CN1C(=O)c2ccc(C(=O)OCCC)cc2C1=O | -12.2%
O=C1c2ccccc2C(=O)N1Cc1nc2ccccc2c(=O)n1CCCn1ccnc1 | -20.6%
Cc1ccc(CC23CN4CCN(CC(C4)C2O)C3)c(C)c1 (stereo unspecified) | -8.4%
COc1cccc(N=Nc2ccc(O)c3ncccc23)c1 | -7.4%
CC(CCc1ccccc1)NC(=S)NC(=O)c1ccco1 (stereo unspecified) | 15.2% (active)
Cc1ccc(NC(=O)CN2C(=O)S/C(=C/c3ccc(-c4cc(C(=O)O)ccc4C)o3)C2=O)cc1C | -24.7%
CCCCC(=O)Nc1cccc(C(=O)Nc2ccccc2C(=O)O)c1 | -4%
CCSc1nnc(NC(=O)Cn2cnc3c2c(=O)n(C)c(=O)n3C)s1 | -15.7%
S=c1nn[nH]n1C12CC3CC(CC(C3)C1)C2 | 21.6% (active)
CCOC(=O)N1CCN(C(=O)CN(c2ccc(OCC)cc2)S(C)(=O)=O)CC1 | -17.4%
CCCCNC(=S)NNC(=O)c1ccc2c(c1)OCO2 | -24.3%
C/C(=N\NC(=S)Nc1c(C)cccc1C)c1cc2ccccc2o1 | -16.4%
Cc1ccc(N2CCN(C(=O)N3CCCC3)CC2)cc1C | 3.3% (active)

SMILES | activity change, less the hit threshold
CC(C)Nc1nc(SCC(N)=O)nc(N2CCOCC2)n1 | -13.5%
CCOC(=O)N1CCN(C(=O)CSc2nnc(-c3ccccc3OC)o2)CC1 | -10.3%
O=C(COC(=O)c1cc(NS(=O)(=O)c2cccs2)ccc1O)Nc1cc(Cl)ccc1Cl | -5.6%
CCOc1cc(N2CCOCC2)c(OCC)cc1NC(=O)CCC1CCCC1 | 75.8% (active)
CCC1=C(OC(=O)N(CC)CC)N2C(=O)OC(=NCC3CC3)[C@]2(C)[C@H]2C1=CC[C@H]1C(=O)N(C)C(=O)[C@H]12 | -15.9%
CC(NC(=O)CCCn1cc([N+](=O)[O-])cn1)c1ccccc1 (stereo unspecified) | -27%
O=C(NC(=S)Nc1ccc(N2CCCCC2)c(Cl)c1)c1cccs1 | -0.7%
COc1ccc(C(=O)NC2CC3CCCC(C2)N3Cc2ccccc2)cc1 (stereo unspecified) | -27.5%
N#CC(=C1SC=CS1)c1nc(-c2ccccc2)cs1 | -21.5%
CCCN1CCN(CCCNC(=O)Cn2nc(C)n3c(cc4cc(OC)ccc43)c2=O)CC1 | -25.2%
CC1CCc2c(sc3[nH]c(=S)n(C)c(=O)c23)C1 (stereo unspecified) | 72.5% (active)
Fc1ccc(-n2cc(-c3ccccc3)c3c(=S)nc[nH]c32)cc1 | -9.7%
CC(=O)c1c(N2CCCC2)[nH]c(-c2ccccc2)nc1=S | -6%
CC1=NN(C(=O)c2ccccc2Br)C(O)(c2ccc(Cl)cc2)C1 (stereo unspecified) | -27.3%
O=C(NNc1nc2c(F)cccc2s1)c1cc(=O)c2ccccc2o1 | -19.2%
CC(=O)/C=C1/C(=O)Nc2ccccc21 | -27.4%
O=C(CCc1ccccc1Cl)Nc1ccc(S(=O)(=O)N2CCOCC2)cc1 | -19.3%
Cc1ccc(C(=O)Nc2nc3ccccc3c(=O)s2)cc1 | -1.3%
CC(=O)N1C(=O)/C(=C2\SC(=S)N(NC(=O)c3ccc(O)cc3)C2=O)c2ccccc21 | -12.5%
O=C(COc1ccc(C(=O)c2ccccc2)cc1)Nc1cccnc1 | -35%
CCCCNC(=O)COC(=O)c1ccc(NC(C)=O)cc1 | -20.3%
CCOC(=O)c1nc(C)n(-c2ccc(Cl)cc2)n1 | -12.5%
CCCn1c(SCC(N)=O)nc2c(c1=O)C1(CCCC1)Cc1ccccc1-2 | -2.1%
O=C(CC1CCCC1)Nc1ccc2c(c1)CCC2 | 54.5% (active)
